ChEMBL document CHEMBL3988442, “University of Dundee, Small-Polar-MMV Screening Library” (2021)
For some of these results: Potency and affinity values are given separately.

Tests used:
Set-up in all cases: scale not given: direction of the effect not stated beside the values
[1] = target: Protein translocase subunit SecA (Escherichia coli (strain K12)) (UniProt P10408); test: Assay to Identify E. coli SecA ATPase Inhibitors; assay type: functional; settings: 30 µM
[2] = target: T1, Ubiquitin-activating enzyme e1, putative (Leishmania donovani (strain BPK282A1)) (UniProt E9BSI1); test: Leishmania donovani Ubiquitin Activating Enzyme (LdE1); assay type: functional; settings: 30 µM
T1 sequence (whole entry): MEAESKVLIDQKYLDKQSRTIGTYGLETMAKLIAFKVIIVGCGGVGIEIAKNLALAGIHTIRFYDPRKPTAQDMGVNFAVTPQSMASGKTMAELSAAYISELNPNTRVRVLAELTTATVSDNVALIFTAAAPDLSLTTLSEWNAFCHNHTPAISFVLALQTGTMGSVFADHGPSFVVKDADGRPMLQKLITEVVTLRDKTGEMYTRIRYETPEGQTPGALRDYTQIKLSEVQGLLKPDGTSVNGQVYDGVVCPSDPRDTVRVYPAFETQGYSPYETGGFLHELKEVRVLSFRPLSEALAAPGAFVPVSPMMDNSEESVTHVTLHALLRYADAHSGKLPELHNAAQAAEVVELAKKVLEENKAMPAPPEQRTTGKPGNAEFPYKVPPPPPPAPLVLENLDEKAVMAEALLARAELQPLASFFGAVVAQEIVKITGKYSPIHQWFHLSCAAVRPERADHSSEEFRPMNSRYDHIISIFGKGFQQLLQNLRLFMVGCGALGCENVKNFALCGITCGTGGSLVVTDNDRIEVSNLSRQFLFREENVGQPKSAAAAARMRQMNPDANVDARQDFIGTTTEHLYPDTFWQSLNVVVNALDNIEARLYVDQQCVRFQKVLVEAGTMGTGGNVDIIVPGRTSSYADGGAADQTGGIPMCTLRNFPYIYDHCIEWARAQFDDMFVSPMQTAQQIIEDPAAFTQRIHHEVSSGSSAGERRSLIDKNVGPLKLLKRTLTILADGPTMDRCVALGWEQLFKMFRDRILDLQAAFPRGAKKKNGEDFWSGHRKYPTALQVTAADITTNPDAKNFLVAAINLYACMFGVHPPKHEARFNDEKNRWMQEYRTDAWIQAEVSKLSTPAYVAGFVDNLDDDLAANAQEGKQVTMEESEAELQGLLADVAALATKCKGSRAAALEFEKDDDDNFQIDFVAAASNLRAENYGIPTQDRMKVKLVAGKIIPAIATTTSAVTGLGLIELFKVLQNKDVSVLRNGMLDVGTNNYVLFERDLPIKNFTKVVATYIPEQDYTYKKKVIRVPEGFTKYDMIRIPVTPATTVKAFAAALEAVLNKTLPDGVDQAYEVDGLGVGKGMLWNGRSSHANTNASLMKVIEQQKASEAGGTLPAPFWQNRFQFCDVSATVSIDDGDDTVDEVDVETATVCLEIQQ

[3] = target: Sialic acid-binding Ig-like lectin 9 (Homo sapiens) (UniProt Q9Y336); test: Hs-Siglec9 ALPHAscreen SOP 20170721; settings: 10 µM
Trypanosoma cruzi = test: Trypanosoma cruzi phosphomannomutase and mannose-1-phosphate guanylyltransferase assay; assay type: functional; settings: 10 µM
[4] = target: T2, Arginase-2, mitochondrial (Homo sapiens) (UniProt P78540); test: in vitro enzyme assay to detect the production of urea directly proportional to the activity of Arginase II; assay type: functional; settings: 33.3 µM; note: in the data most compounds retested in dose-response had high values
T2 sequence (whole entry): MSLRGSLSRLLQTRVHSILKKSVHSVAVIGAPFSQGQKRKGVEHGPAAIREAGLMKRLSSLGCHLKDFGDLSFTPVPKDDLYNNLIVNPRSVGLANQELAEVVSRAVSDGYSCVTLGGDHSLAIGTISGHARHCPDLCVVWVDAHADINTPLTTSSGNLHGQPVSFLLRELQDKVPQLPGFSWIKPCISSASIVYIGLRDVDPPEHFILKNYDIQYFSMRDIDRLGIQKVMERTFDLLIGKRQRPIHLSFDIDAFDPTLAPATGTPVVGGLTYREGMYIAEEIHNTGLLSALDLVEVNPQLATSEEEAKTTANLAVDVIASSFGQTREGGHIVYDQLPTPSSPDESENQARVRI

[5] = target: T3, Proteasome subunit beta (Trypanosoma cruzi) (UniProt O96673); test: Trypanosoma cruzi proteasome chymotrypsin-like activity (TcProtChymo) assay.; note: in the data most compounds retested in dose-response had high values; assay type: functional; settings: 9.37 µM
T3 sequence (whole entry): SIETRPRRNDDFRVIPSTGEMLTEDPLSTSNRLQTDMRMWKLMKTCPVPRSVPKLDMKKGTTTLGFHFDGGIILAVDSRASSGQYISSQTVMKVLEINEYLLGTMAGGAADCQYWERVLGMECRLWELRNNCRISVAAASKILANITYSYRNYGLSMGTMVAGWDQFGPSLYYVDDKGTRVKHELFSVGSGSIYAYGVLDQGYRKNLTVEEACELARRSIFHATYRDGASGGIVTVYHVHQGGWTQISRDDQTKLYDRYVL

Homo sapiens = species: Homo sapiens; test: To identify inhibition of the IFN signalling (Jak-Stat) pathway via expression of an eGFP reporter gene under the control of an IFN-stimulated response element (ISRE) containing MxA promoter.; assay type: functional; settings: 30 µM
[6] = target: T4, Tyrosyl-tRNA synthetase, putative (Trypanosoma cruzi (strain CL Brener)) (UniProt Q4DSP6); test: Trypanosoma cruzi tyrosyl tRNA synthetase (TcYRS) _High Tyrosine SOP; assay type: functional; settings: 30 µM; note: in the data most compounds retested in dose-response had high values
T4 sequence (whole entry): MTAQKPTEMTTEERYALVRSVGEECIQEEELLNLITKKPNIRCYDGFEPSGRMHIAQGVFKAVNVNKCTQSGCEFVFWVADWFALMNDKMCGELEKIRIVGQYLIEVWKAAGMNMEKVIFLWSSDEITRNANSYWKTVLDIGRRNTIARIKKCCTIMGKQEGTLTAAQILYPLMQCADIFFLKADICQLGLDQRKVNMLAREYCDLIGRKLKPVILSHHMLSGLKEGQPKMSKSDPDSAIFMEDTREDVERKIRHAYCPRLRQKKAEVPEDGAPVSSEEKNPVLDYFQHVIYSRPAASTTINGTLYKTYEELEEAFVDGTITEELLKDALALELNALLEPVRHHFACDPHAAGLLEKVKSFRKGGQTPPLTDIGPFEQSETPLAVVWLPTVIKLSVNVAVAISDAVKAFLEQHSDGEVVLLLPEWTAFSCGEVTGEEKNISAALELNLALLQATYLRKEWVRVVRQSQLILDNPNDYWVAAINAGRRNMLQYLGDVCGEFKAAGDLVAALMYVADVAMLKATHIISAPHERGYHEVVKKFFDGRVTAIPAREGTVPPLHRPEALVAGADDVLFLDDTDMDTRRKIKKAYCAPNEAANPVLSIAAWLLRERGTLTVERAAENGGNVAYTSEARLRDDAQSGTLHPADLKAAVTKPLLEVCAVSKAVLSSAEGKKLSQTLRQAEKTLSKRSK

[7] = target: T4, Tyrosyl-tRNA synthetase, putative (Trypanosoma cruzi (strain CL Brener)); test: Trypanosoma cruzi tyrosyl tRNA synthetase (TcYRS) SOP; assay type: functional; settings: 30 µM
[8] = target: Chromo domain-containing protein 1 (Saccharomyces cerevisiae (strain ATCC 204508 / S288c) (Baker's yeast)) (UniProt P32657); test: ScCHD-1 Enzyme Inhibition Assay; assay type: functional; settings: 30 µM; note: in the data most compounds retested in dose-response had high values
Chromo domain-containing protein 1 (Saccharomyces cerevisiae (strain ATCC 204508 / S288c) (Baker's yeast)), sequence (P32657 whole entry, the tested form may be a part): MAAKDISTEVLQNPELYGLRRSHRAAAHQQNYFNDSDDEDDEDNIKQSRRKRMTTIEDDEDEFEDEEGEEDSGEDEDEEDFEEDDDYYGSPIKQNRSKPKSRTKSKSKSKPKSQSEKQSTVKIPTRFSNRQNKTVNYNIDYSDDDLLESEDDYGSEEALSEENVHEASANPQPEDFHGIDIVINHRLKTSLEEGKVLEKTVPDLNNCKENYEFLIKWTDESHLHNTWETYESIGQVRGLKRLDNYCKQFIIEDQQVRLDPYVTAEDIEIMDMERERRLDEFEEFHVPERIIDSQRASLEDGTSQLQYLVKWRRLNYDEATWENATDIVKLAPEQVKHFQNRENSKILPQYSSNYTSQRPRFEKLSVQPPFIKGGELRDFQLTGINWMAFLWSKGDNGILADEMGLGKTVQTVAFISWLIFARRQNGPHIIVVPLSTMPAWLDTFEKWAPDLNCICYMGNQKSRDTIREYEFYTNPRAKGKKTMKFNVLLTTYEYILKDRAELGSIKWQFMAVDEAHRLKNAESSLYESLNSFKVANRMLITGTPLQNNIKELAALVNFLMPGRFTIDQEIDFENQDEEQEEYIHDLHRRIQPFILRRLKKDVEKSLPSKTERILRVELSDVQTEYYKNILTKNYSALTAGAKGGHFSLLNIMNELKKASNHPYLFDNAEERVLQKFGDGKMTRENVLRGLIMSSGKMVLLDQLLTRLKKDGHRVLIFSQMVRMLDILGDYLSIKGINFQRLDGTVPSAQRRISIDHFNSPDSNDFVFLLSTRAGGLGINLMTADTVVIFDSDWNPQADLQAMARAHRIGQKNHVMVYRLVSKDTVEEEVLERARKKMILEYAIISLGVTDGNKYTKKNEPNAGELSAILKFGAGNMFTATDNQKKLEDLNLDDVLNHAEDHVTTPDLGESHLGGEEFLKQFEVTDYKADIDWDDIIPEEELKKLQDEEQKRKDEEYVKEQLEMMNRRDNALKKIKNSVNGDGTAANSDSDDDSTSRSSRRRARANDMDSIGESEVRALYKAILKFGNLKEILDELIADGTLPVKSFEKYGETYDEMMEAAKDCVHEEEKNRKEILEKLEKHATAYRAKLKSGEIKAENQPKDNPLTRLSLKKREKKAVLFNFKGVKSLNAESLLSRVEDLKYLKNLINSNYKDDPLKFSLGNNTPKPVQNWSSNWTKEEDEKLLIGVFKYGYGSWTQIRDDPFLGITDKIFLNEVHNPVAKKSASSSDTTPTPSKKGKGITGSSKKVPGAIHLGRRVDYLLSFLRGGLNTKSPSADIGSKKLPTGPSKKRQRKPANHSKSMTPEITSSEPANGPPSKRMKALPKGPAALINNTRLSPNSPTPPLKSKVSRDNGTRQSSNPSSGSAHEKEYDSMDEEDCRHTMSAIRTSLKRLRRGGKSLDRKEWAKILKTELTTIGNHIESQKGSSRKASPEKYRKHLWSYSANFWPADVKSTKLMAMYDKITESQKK

Sialic acid-binding Ig-like lectin 9 (Homo sapiens), sequence (Q9Y336 whole entry): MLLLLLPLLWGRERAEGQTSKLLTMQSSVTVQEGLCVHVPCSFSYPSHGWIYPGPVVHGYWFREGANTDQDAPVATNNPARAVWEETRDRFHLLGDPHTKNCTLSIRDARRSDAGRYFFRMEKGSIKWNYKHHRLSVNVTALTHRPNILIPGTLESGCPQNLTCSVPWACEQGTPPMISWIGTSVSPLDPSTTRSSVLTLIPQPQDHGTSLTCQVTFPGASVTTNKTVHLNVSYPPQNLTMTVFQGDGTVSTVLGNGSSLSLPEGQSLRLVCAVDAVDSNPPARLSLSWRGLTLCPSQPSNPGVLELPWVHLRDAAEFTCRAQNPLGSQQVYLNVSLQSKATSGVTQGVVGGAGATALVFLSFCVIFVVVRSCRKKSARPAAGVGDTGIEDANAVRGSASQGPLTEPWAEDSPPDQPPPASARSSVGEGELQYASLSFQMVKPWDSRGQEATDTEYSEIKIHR
Protein translocase subunit SecA (Escherichia coli (strain K12)), sequence (P10408 whole entry): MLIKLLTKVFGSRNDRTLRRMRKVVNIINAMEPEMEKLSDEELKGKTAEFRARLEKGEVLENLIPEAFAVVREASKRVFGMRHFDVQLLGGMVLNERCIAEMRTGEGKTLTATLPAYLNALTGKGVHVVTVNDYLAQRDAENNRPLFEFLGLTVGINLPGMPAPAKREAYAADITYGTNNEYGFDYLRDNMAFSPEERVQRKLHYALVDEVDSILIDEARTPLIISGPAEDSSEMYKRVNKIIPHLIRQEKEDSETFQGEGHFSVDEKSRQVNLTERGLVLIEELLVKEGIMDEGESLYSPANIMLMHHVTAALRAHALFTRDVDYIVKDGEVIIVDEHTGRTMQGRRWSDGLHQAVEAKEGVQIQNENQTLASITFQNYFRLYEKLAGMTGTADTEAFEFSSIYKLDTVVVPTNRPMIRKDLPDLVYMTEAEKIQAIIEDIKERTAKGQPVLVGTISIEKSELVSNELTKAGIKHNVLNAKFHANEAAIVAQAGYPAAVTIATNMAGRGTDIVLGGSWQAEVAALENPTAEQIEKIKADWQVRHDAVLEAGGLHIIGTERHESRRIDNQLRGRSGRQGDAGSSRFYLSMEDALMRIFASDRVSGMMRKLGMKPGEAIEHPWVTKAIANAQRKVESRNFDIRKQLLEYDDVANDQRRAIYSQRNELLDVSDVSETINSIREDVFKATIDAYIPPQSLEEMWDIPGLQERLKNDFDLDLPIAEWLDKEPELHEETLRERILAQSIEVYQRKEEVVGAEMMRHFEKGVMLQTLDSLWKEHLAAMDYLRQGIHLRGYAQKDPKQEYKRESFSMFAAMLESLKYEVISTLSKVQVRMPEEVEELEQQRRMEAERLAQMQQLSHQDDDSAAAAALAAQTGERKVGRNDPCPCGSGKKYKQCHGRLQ

SMILES | Percent Effect [1] [%] | Percent Effect [2] [%] | Percent Effect [3] [%] | Percent Effect (Trypanosoma cruzi) [%] | Percent Effect [4] [%] | Percent Effect [5] [%] | Percent Effect (Homo sapiens) [%] | Percent Effect [6] [%] | Percent Effect [7] [%] | Percent Effect [8] [%]
COCCN1CCCN(C(=O)NC(C)Cn2ccnc2)CC1 (stereo not given) | 0.718 | 13 | 12.5 | 0.56 | -4.71 | -0.702 | 8.17 | 0 | 18.8 | -5.5
Cc1ccc(Oc2ccc(NC(=O)NCC3CCOC3)cn2)cc1C (stereo not given) | -2.89 | 10.3 | -3.96 | 7.98 | 6.97 | 8.79 | -3.33 | 4.31 | 20.5 | -8.82
COCc1c(C(=O)NC2CCCC2)nnn1-c1ccc(C)cc1 | 106 | 9.33 | -6.27 | -2.37 | 0.443 | 8.54 | 14.6 | -2.12 | 7.5 | -17.9
CC(C)C(NC(=O)N1CCN(c2ccc(Cl)cc2)CC1)C(=O)NC1CC1 (stereo not given) | -5.57 | 5.41 | 7.5 | 2.23 | -3.15 | 16.4 | 21.7 | 4.79 | 19.5 | -1.96
Cc1nc(CNCC2CN(C)CCO2)cs1 (stereo not given) | -4.87 | 18.2 | 4.98 | 3.73 | -3.89 | 1.05 | -7.33 | 1.96 | 21.2 | -11.4
Cc1nc(C(=O)N2CCC(Cc3cnc4[nH]ccc4c3)C2)co1 (stereo not given) | -3.17 | 6.67 | -5.86 | -1.97 | -4.87 | 10.5 | 26.2 | -2.12 | -2.5 | -18.2
CCNC(=O)[C@@H]1C[C@H](NC(=O)Cc2ccsc2)CN1Cc1ccc(C)o1 | -3.95 | 13.5 | 10.2 | 9.02 | 14.3 | 20.9 | 20.3 | 7.98 | 21.9 | 80.5
Cc1noc(C)c1CN(C)C(=O)NC1CCN(c2ncccn2)CC1 | -4.16 | 10.3 | -17.2 | 11.7 | -0.82 | 9.64 | 13.1 | 5.26 | 20.5 | -9.27
Cc1nc(C)n(CC2CCCN2Cc2nc3ccccc3nc2C)n1 (stereo not given) | -4.08 | 0 | 4.74 | -0.402 | 1.33 | 15.5 | 2.68 | 5.79 | 7.69 | -11.7
CC(=O)N1N=C(c2ccccc2)OC1C(=O)NCCc1cccc(Cl)c1 (stereo not given) | 4.91 | 6.67 | -6.99 | -2.56 | 2.65 | 8.05 | 8.59 | 0 | 10 | -24.5
CC(C)n1ccnc1CN1CCCN(C(=O)c2cc(Cl)c[nH]2)CC1 | -0.854 | 10.3 | -9.31 | -3.1 | 11.5 | 16.1 | 10.8 | 6.22 | 18.1 | -3.25
Cc1cc(C)n(CC2CN(Cc3nc(-c4ccco4)no3)CCO2)n1 (stereo not given) | -4.45 | 23.4 | 7.28 | 5.78 | 1.43 | 8.25 | 12.5 | 5.88 | 23.5 | -11.8
NC(=O)N1CCC2(CC1)CN(Cc1cccnc1)C(=O)CO2 | -0.758 | 11.7 | 1.96 | -0.188 | 1.37 | 8.5 | -22.1 | 10.6 | 15 | -1.18
COc1cccc(COCC(=O)N2CCCC(n3ccnc3C)C2)c1 (stereo not given) | -2.06 | -5.13 | -2.52 | 4.6 | 4.92 | -4.35 | 19.1 | -3.35 | 1.21 | 2.95
COc1ccc2c(c1)OCC(CNC(=O)c1ccncc1)C2 (stereo not given) | -6.47 | 13.5 | 11.5 | 7.66 | 43.7 | 20.4 | 32.2 | 7.98 | 19.5 | 71.9
Cc1[nH]nc(CCC(=O)N2CCCC(OCc3cccnc3)C2)c1C (stereo not given) | -5.06 | 10.8 | 4.22 | 0.679 | -0.35 | 2.91 | 27.8 | 6.92 | 17.1 | -1.03
Cc1n[nH]c(=O)c2c(NC(=O)CN3CCOC(C)C3)oc(C)c12 (stereo not given) | 1.61 | 17.9 | -15.7 | 1.78 | 4.92 | 16.6 | 25.5 | 3.35 | 18.1 | -6.38
CCc1nc(CN(C)C2CCN(CCNS(=O)(=O)CC)C2)no1 (stereo not given) | 1.97 | 5.33 | -3.88 | -6.83 | -2.22 | 18.1 | 14.6 | -1.58 | -2.56 | -8.45
COC(=O)c1cccn1C1CCN(Cc2ccccc2)CC1 | 0.208 | 7.79 | 10 | 2.05 | -10.9 | 6.49 | 16.2 | 3.92 | 11.8 | -3.52
O=C(CN1CCCS1(=O)=O)NCCOc1ccc2c(c1)CCC2 | -6.62 | 2.56 | 4.23 | 3.66 | 5.74 | -10.2 | 6.45 | 1.44 | 6.02 | -2.78
Cc1cccc(CN2CCc3nnc(CO)n3CC2)n1 | -0.433 | 19.5 | -0.362 | 0 | 1.37 | 13 | 16.8 | 9.66 | 15 | -7.15
Cc1cc(OCC(=O)N2CCCC(c3ccn[nH]3)C2)no1 (stereo not given) | -3.04 | 5.33 | 5.5 | -5.62 | 3.55 | 6.36 | 3.56 | 3.68 | 7.69 | -8.42
